According to PubChem BioAssay AID1851 (National Center for Advancing Translational Sciences (NCATS), 2009):
In all, about 16,000 compounds went through this assay and about 5,100 (32%) were called active. About 25% were inconclusive and are not listed. Some of the results follow. Values without a mark were called inactive. Calls follow the shape of the dose curve; as a rule, active = well fitted curve in the direction sought with a large enough effect; inconclusive = small, poorly fitted or top-dose-only effect, or effect the other way; inactive = no such curve, though single readings can be large or run the other way.
% is scaled to controls: 0 for no effect and ±100 for the full control effect.

These compounds were tested against Cytochrome P450 3A4 (Homo sapiens) (UniProt P08684) (assay: Cytochrome panel assay with activity outcomes). Conditions: recombinant CYP, pro-luciferin dealkylation, luminescence, p450-cyp3a4; series mostly up to 57.1 µM.
Cytochrome P450 3A4 (Homo sapiens), sequence (P08684 whole entry, looked up): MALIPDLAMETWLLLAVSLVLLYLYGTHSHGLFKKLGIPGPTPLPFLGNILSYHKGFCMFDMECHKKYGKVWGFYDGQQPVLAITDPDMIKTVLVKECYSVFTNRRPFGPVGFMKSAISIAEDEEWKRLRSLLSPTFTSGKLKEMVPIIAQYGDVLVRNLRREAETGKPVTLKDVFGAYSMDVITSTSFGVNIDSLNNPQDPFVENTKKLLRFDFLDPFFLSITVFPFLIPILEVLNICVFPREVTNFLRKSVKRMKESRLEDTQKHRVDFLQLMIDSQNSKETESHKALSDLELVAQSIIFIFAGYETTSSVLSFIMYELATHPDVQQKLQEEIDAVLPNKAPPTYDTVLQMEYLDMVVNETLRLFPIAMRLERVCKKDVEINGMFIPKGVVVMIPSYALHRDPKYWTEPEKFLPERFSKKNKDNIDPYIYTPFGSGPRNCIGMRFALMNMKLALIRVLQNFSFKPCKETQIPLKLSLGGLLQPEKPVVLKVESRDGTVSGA
With CCCC/C=C/C(NC(=O)Oc1cccc(C(F)(F)F)c1)c1ccccc1 (stereo unspecified) the AC50 was 15.8 µM (active).
For Brc1ccc2ncnc(Nc3cccc4ccccc34)c2c1, the activity, negative = inhibition was 20.8% [at 2.29 µM].
Compound Cc1scc2c1N(C(=O)CN1CCN(C)CC1)c1ccccc1NC2=O has an activity, negative = inhibition of -13.5% [at 25.6 µM].
For CSc1nnc(-c2ccc(Cl)cc2Cl)o1, the AC50 was “inactive”.
In the case of COc1ccc(C(C(=O)NC2CCCCC2)N(C(=O)c2sc(C)nc2C)c2ccc(OC)cc2)cc1 (stereo unspecified), the AC50 is reported as 12.6 µM (active).
In the case of O=C(Nc1ccc(Cl)cc1)NC1CCCCC1, the activity, negative = inhibition is reported as 9.33% [at 2.29 µM].
With O=C(c1ccncc1)N1CCC2(CC1)CN(Cc1cc(C(F)(F)F)cc(C(F)(F)F)c1)C2 the AC50 was 5.01 µM (active).
Cc1cccc(NC(=S)N/N=C/c2ccc([N+](=O)[O-])s2)c1 was tested, and the AC50 was 22.4 µM (active).
For COc1ccc(CNc2ncncc2-c2ccccc2OC)c(OC)c1, the AC50 was 0.316 µM (active).
With CCOC(=O)NC(=O)CSc1nc2ccc(OCC)cc2[nH]1 the AC50 was 28.2 µM (active).
For CN1CCN(c2ncc3nc(-c4cc(F)cc(F)c4)c(=O)n(CCc4ccccc4)c3n2)CC1, the AC50 was 25.1 µM (active).
For Cc1noc(C)c1-c1cc(Nc2ccccc2)ncn1, the AC50 was “inactive”.
With COC(=O)C1C(=O)C2=C(CC1C)NC(=O)CC2c1cccc(C)c1 (stereo unspecified) the AC50 was 14.1 µM (active).
With N#C/C(=C\c1ccc(O)c(O)c1)C(=O)c1ccc(O)c(O)c1 the AC50 was 15.8 µM (active).
For C[C@@]1(C(NC(=O)Cc2ccc(C(F)(F)F)cc2)c2ccc(-c3ccccc3)cc2)C[C@H]1C1CCCCC1 (stereo partly specified), the AC50 was “inactive”.
OC(CCCN1CCCCC1)(c1ccccc1)c1ccccc1 was tested, and the activity, negative = inhibition was -25.9% [at 25.6 µM].
CCc1ccc2[nH]c(O)c(N=Nc3nc(-c4ccccc4)cs3)c2c1 showed an activity, negative = inhibition of -16.3% [at 2.29 µM].
With CC(C)(C)NC[C@@H](O)COc1ccccc1C1CCCC1 the AC50 was “inactive”.
For O=C(CN1C(=O)c2ccccc2S1(=O)=O)Nc1ccccc1, the AC50 was “inactive”.
For C=CCN=C1CC(C)(C)CC(=O)/C1=C(/O)CCC(=O)OC, the AC50 was “inactive”.
Nc1nc2c(c(=O)[nH]1)CN(c1ccc(S(N)(=O)=O)cc1)CN2 showed an activity, negative = inhibition of -4.97% [at 11.4 µM].
Cc1cnc(CNc2ncncc2-c2cccc(NS(C)(=O)=O)c2)cn1 was tested, and the AC50 was 3.16 µM (active).
With Cc1cc(=O)[nH]c(-n2[nH]c(C)cc2=O)n1 the AC50 was “inactive”.
With COc1cccc(-c2cc(NCc3cccnc3)ncn2)c1 the AC50 was 3.98 µM (active).
With O=C(CN(Cc1ccco1)C(=O)c1ccccc1)Nc1ccc(Cl)c(Cl)c1 the AC50 was 17.8 µM (active).
In the case of Cc1nc(NC(=O)c2ccccc2)sc1-c1csc(Nc2cccc(Cl)c2)n1, the AC50 is reported as 10 µM (active).
For COCCNc1nc(-c2ccccc2C(F)(F)F)nc2ccccc12, the AC50 was 12.6 µM (active).
Cc1ccc(SCc2[nH]nc3c2C(C(C)C)C(C#N)=C(N)O3)cc1 (stereo unspecified) showed an activity, negative = inhibition of -16.4% [at 2.29 µM].
In the case of Oc1ccccc1CNn1cnnc1, the AC50 is reported as “inactive”.
For COc1ccc2c(c1)C(c1ccc([N+](=O)[O-])cc1)=NNC(c1ccco1)=N2, the AC50 was 14.1 µM (active).
Compound O=S1(=O)C=C(N2CCOCC2)c2ccccc21 has an activity, negative = inhibition of -21% [at 11.4 µM].
With CCC(C)(C)c1ccc(Oc2cccc(C(=O)O)c2)cc1 the activity, negative = inhibition was -2.44% [at 11.4 µM].
CCCCCCC(C)n1cc(C(C)=O)c(=O)[nH]c1=O (stereo unspecified) was tested, and the activity, negative = inhibition was 12.8% [at 2.29 µM].
In the case of COC(=O)N1CCC[C@@]2(CCN(C(=O)Nc3ccccc3)C2)C1, the AC50 is reported as “inactive”.
In the case of COc1ccccc1N1CCN(CCCCN2C(=O)CCC2=O)CC1, the AC50 is reported as “inactive”.
CCC(C)NS(=O)(=O)c1ccc(OCC(=O)NCC2CCCO2)cc1 (stereo unspecified) was tested, and the AC50 was “inactive”.
For CCc1c(C)c(C#N)c2nc3ccccc3n2c1N1CCN(c2cc(C)ccn2)CC1, the AC50 was “inactive”.
CO[C@@H]1COC(=O)[C@H](CCSC)NC(=O)C/C=C\[C@@H](C)COC(=O)[C@@H]2CCCN2C(=O)C/C=C\[C@H]1C was tested, and the activity, negative = inhibition was -23.1% [at 11.4 µM].
With CCS(=O)(=O)N1CCC(C(=O)NCc2cccnc2)CC1 the activity, negative = inhibition was -2.97% [at 2.29 µM].
For Cc1cnc(NC(=O)CCCc2nc3ccccc3s2)s1, the AC50 was 2 µM (active).
With COc1cccc(C(C(=O)Nc2ccc(F)cc2)N(C(=O)Cn2nnc3ccccc32)C2CC2)c1 (stereo unspecified) the AC50 was 2.82 µM (active).
Cc1cc(C)nc(NC(=O)/C=C/c2ccc(Cl)cc2Cl)c1 was tested, and the activity, negative = inhibition was 4.58% [at 2.29 µM].
For Clc1ccc(CSc2nnc(-c3cccnc3)o2)cc1, the AC50 was 3.16 µM (active).
With CCOC(=O)c1c(NC(=O)CSc2nnnn2C)sc(C)c1C the AC50 was 14.1 µM (active).
CCN(CC)CCCN(Cc1cc2ccc(C)c(C)c2[nH]c1=O)C(=O)NC1CCCCC1 was tested, and the AC50 was 2.82 µM (active).
COc1cccc(-c2nc(N(C)C)c3ccccc3n2)c1 was tested, and the AC50 was 5.01 µM (active).
CCCCCCc1nc2ccccc2c(=O)n1NC(=O)c1c(O)c2c(n(CC(C)C)c1=O)CCCC2 showed an activity, negative = inhibition of 10% [at 2.29 µM].
For COc1ccc(CC(=O)Nc2cccc(-c3nnc(-c4ccco4)o3)c2)cc1, the AC50 was 2 µM (active).
In the case of O=C(NCC1CCCO1)/C(=C\c1ccco1)NC(=O)c1ccccc1 (stereo unspecified), the AC50 is reported as “inactive”.
COc1ccccc1C(c1nnnn1C(C)(C)C)N1CCN(Cc2ccncc2)CC1 (stereo unspecified) was tested, and the AC50 was 3.16 µM (active).
CC(=C\C(=O)O)/C(=C/c1ccccc1)C(=O)O was tested, and the AC50 was “inactive”.
With CC(C(=O)NCc1ccc2c(c1)OCO2)N1c2cccc3cccc(c23)S1(=O)=O (stereo unspecified) the AC50 was 0.316 µM (active).
For CN(CCOc1ccc(C[C@H](Nc2ccccc2C(=O)c2ccccc2)C(=O)O)cc1)c1ccccn1, the AC50 was 10 µM (active).
In the case of CCOC(=O)N1CCC(NC(=O)CCC(=O)N2CC(C)Oc3ccc(C)cc32)CC1 (stereo unspecified), the AC50 is reported as 8.91 µM (active).
CCOC(=O)CSc1cc(CS(=O)c2ccc(Cl)cc2)nc(-c2ccccc2)n1 (stereo unspecified) was tested, and the AC50 was 7.08 µM (active).
COc1ccc(NC(=O)c2cccs2)c([N+](=O)[O-])c1 was tested, and the AC50 was 14.1 µM (active).
In the case of O=C(Nc1nnc(C2CC2)s1)C1Cc2ccccc2CN1S(=O)(=O)c1ccccc1F (stereo unspecified), the AC50 is reported as 7.08 µM (active).
Cc1[nH]nc2nc(SCC(=O)NCC3CCCO3)n(-c3ccc(Br)cc3)c(=N)c12 (stereo unspecified) was tested, and the AC50 was 11.2 µM (active).
With Cc1ccc(C(=O)N/C(=C\c2ccc(Br)cc2)c2nc(=S)[nH][nH]2)cc1 the AC50 was 22.4 µM (active).
Cc1cnc(CNc2cc(-c3ccc(C(=O)N(C)C)cc3)ncn2)cn1 was tested, and the AC50 was “inactive”.
With Cc1ccc(NC(=O)c2c(C(F)(F)F)nn(C)c2SCc2cccc(C(F)(F)F)c2)cc1C the AC50 was 3.16 µM (active).
In the case of Cc1ccc(-c2cc(C(=O)NN=C3CCCC3)c3ccccc3n2)cc1, the AC50 is reported as 7.94 µM (active).
With O=C1c2ccccc2C(=O)N1CCCCN(C(=O)c1ccc([N+](=O)[O-])cc1)c1ccc(Cl)cc1 the AC50 was 25.1 µM (active).
With NS(=O)(=O)c1cc2c(cc1Cl)N[C@@H](C(Cl)Cl)NS2(=O)=O the AC50 was “inactive”.
In the case of CCOc1ccc(N2C(=O)/C(=C/c3cccs3)N(CC(=O)OC)C2=S)cc1, the AC50 is reported as “inactive”.
In the case of CC(=O)N[C@@H](c1ccccc1)[C@]1(C)C[C@H]1[C@@H](C)C(=O)Nc1ccc2ccccc2c1, the AC50 is reported as 7.94 µM (active).
With O=C(COc1ccccc1)Nc1cc(C(F)(F)F)ccc1N1CCCC1 the AC50 was 3.98 µM (active).
With Cc1noc(NC(=O)Nc2ccccc2F)c1C#N the activity, negative = inhibition was -12.9% [at 11.4 µM].
For Cc1ccc(C(=O)N/C(=C\c2ccc([N+](=O)[O-])cc2)C(=O)NCCc2ccccc2)cc1, the AC50 was 0.282 µM (active).
C[C@@H](C(=O)Nc1ccc2ccccc2c1)[C@@H]1C[C@@]1(C)[C@@H](N)c1ccccc1 was tested, and the AC50 was 7.94 µM (active).
With C/C(=N/S(=O)(=O)c1ccc(Cl)c(Cl)c1)OCC(C)(C)C the activity, negative = inhibition was -5.85% [at 11.4 µM].
For O=C1NCCN1Cc1cccc(Cl)c1, the AC50 was “inactive”.
Cc1cc(N)n(-c2ccc3ccccc3c2)n1 was tested, and the AC50 was 28.2 µM (active).
In the case of Cc1ccsc1-c1nc(-c2ccccc2)c(-c2ccccc2)[nH]1, the AC50 is reported as 14.1 µM (active).
COc1cccc(Nc2ncc3nc(-c4cc(F)cc(F)c4)c(=O)n(CCC#N)c3n2)c1 was tested, and the AC50 was 10 µM (active).
With COC(=O)[C@@H]1C[C@H]1[C@@H](NC(C)=O)c1ccccc1 the AC50 was “inactive”.
CC(=O)Nc1ccc(S(=O)(=O)NCC2CCC(C(=O)N3CCN(c4ccccn4)CC3)CC2)cc1 (stereo unspecified) was tested, and the AC50 was 12.6 µM (active).
CC(C)(C)c1cc2c(O)c(c1)Cc1cc(C(C)(C)C)cc(c1O)Cc1cc(C(C)(C)C)cc(c1O)Cc1cc(C(C)(C)C)cc(c1O)Cc1cc(C(C)(C)C)cc(c1O)Cc1cc(C(C)(C)C)cc(c1O)Cc1cc(C(C)(C)C)cc(c1O)Cc1cc(C(C)(C)C)cc(c1O)C2 gave an activity, negative = inhibition of -24.5% [at 11.4 µM].
In the case of O=C(O)COc1ccc(OCCNC[C@@H](O)COc2ccccc2)cc1, the AC50 is reported as “inactive”.
COC(=O)N1CCC2(CCCN(Cc3ccccc3)C2)CC1 was tested, and the AC50 was “inactive”.
For CN(CCCNC(=O)C1CCC(=O)N1Cc1ccccc1Cl)c1ccccc1 (stereo unspecified), the AC50 was 7.08 µM (active).
Cc1ccc2c(CC(=O)OCc3cc(=O)n4c(n3)sc3ccccc34)coc2c1 was tested, and the AC50 was 7.94 µM (active).
O=C1c2ccccc2C(=O)c2c1ccc(C(=O)O)c2-c1ccc2ccccc2c1 gave an activity, negative = inhibition of -2.24% [at 11.4 µM].
CN(C)Cc1ccccc1-c1nc(NCc2ccccc2)c2ccccc2n1 was tested, and the AC50 was 12.6 µM (active).
With Nc1ccccc1C(=O)/C=C\c1ccc2c(c1)OCO2 the AC50 was 3.16 µM (active).
O=C(CCCC(=O)OCC(=O)c1ccc(Cl)cc1Cl)Nc1cc(C(F)(F)F)ccc1Cl was tested, and the AC50 was 22.4 µM (active).
COc1ccc(C(=O)Oc2cc(/C=N/NS(=O)(=O)c3ccc(C)cc3)ccc2OC)cc1 was tested, and the activity, negative = inhibition was -26% [at 2.29 µM].
With COC(=O)/C=C\c1cc(O)ccc1O the AC50 was “inactive”.
In the case of O=C1Nc2cc(C(=O)N3CCOCC3)ccc2SC1N1CCOCC1 (stereo unspecified), the AC50 is reported as “inactive”.
In the case of COc1ccccc1-c1cncnc1NCCNC(C)=O, the AC50 is reported as 2 µM (active).
With O=C(O)CSc1nc2ccccc2[nH]1 the activity, negative = inhibition was 2.87% [at 11.4 µM].
